From PubChem BioAssay (Tox21) come the findings set out here.

The structures appear in SMILES notation. Records with an inconclusive call do not appear. Entries that show only a call come without a potency. Calls of active or inactive are those of the source. The call rests on the fitted dose curve; in most records, active means well fitted cell-killing curve with a large enough effect in the repeat runs; inconclusive means weak or mixed curves; inactive means flat fitted curve, though single readings scatter.

The nature of this assay: qHTS assay to identify small molecule antagonists of the estrogen receptor beta (ER-beta) signaling pathway - cell viability counter screen (AID 1259382). Further: nearly all actives have a fitted effect of over 55% in size. As to conditions: ER-beta-UAS-bla HEK293T viability, CellTiter-Glo luminescence, 16 h; series mostly up to 92.4 µM. An excerpt:
U.S. Tox21 Program National Center for Advancing Translational Sciences [NCATS] NIH Chemical Genomics Center [NCGC] U.S. Environmental Protection Agency [EPA] National Institutes of Environmental Health Sciences [NIEHS] National Toxicology Program [NTP] U.S. Food and Drug Administration [FDA] Tox21 Assay Overview: Estrogen receptor (ER), a nuclear hormone receptor, plays an important role in development, metabolic homeostasis and reproduction. Two subtypes of ER, ER-alpha and ER-beta, have similar expression patterns with some uniqueness in both types. Endocrine disrupting chemicals (EDCs) and their interactions with steroid hormone receptors like ER causes disruption of normal endocrine function. To identify the compounds that inhibit ER signaling, an ER-beta-UAS-bla GripTite cell line (Life Technologies, Madison, WI, USA) containing a beta-lactamase reporter gene under the control of an UAS response element was used to screen Tox21 10K compound library. The cytotoxicity of the Tox21 compound library against the ER-beta-bla cell line was tested in parallel by measuring the cell viability using CellTiter-Glo assay in the same wells.
Tox21 Assay Protocol Summary: ER-beta-UAS-bla HEK293T cells were dispensed at 2,000 cells/4 uL of assay medium containing 2% charcoal stripped FBS per well into black wall/clear-bottom 1536-well plates using a Multidrop Combi (ThermoFisher Scientific, Waltham, MA) dispenser. After the assay plates were incubated at a 37C and 5% CO2 for 6 hr, 23 nL of compounds dissolved in DMSO, positive controls or DMSO only was transferred to the assay plate by a Pintool station (Kalypsys, San Diego, CA), followed by addition of 1 uL (1nM as final concentration) of 17-beta-estradiol (E2) in assay medium using a Flying Reagent Dispenser (FRD, Aurora Discovery, San Diego, CA). The plates were incubated at 37C and 5% CO2 for 16 hr. Then 1 uL of LiveBLAzer B/G FRET substrate was added using a Flying Reagent Dispenser, the plates were incubated at room temperature for 2 hours, and fluorescence intensity was measured by an Envision plate reader (PerkinElmer, Shelton, CT). For cell viability readout that measures cytotoxicity, 4 uL/well of CellTiter-Glo reagent was added into the assay plates using a FRD. After 30 min incubation at room temperature, the luminescence intensity in the plates was measured using a ViewLux (PerkinElmer) plate reader.
`NCCOS(=O)(=O)O`: the Potency result is “inactive”.
As to `COc1cc(CCN)cc(OC)c1OC`, the Potency result was “inactive”.
The same measure, in the same setting: then `C#CC(C)(C)O`, with “inactive”; and `OCC(Cl)CCl` (stereo not given), with “inactive”; and `NC1(c2ccccc2)CCCCC1`, with “inactive”.
Same read-out and setting: then `CCN(CCO)CCO`, with “inactive”; and `COC[C@@H](NC(C)=O)C(=O)NCc1ccccc1`, with “inactive”; and `CCOP(=O)(CN(CCO)CCO)OCC`, with “inactive”.
Still for that read-out and setting: in the case of `CCCOC(=O)Cc1ccc(OCC(=O)N(CC)CC)c(OC)c1` it was “inactive”.
Turning to `C=CCN1CC[C@]23CCCC[C@H]2[C@H]1Cc1ccc(O)cc13`, the Potency result is “inactive”.
As for `C(COCC1CO1)OCC1CO1` (stereo not given), the Potency result was “inactive”.
The same measure, in the same setting: then `CCCOc1nn(C(=O)NS(=O)(=O)c2ccccc2C(=O)OC)c(=O)n1C`, with “inactive”; and `O=C(O)c1c(Cl)ccc2cc(Cl)cnc12`, with “inactive”; and `Nc1c(Cl)c(F)nc(OCC(=O)O)c1Cl`, with “inactive”.
Take `CCCCCCCC(=O)Cl`: the Potency result was “inactive”.
On the same count and under the same terms, then `C[C@H](CN1CCOCC1)C(C(=O)N1CCCC1)(c1ccccc1)c1ccccc1`, with “inactive”; and `N#CC(Br)(Br)C(N)=O`, with “inactive”; and `O=[N+]([O-])c1cccc(CCl)c1`, with “inactive”.
Consider `CCN(CC)CCOC(=O)C(O)(c1ccccc1)c1ccccc1`, for which the Potency entry was “inactive”.
On the same count and under the same terms, then `NCC1(CC(=O)O)CCCCC1`, with “inactive”; and `Cc1ccc(Cl)c(O)c1`, with “inactive”.
The same measure, in the same setting: then `CC(C)(N)Cc1ccccc1Cl`, with “inactive”; and `O=C(Cl)c1ccccc1`, with “inactive”.
In the case of `COC(=O)c1ccccc1CS(=O)(=O)NC(=O)Nc1nc(OC)cc(OC)n1`, the Potency result was “inactive”.
For the compound `C/C(=N\NC(=O)Nc1cc(F)cc(F)c1)c1ncccc1C(=O)O`, the Potency result is “inactive”.
For `CCOC(=O)CCl`, the Potency entry is “inactive”.
On the same count and under the same terms, in the case of `O=c1[nH]c2ccccc2o1` it was “inactive”; in that of `N#CN`, “inactive”.
`Clc1cc2c(cc1Cl)Oc1cc(Cl)c(Cl)cc1O2`: the activity change, negative = cytotoxicity is -1.8% [at 0.349 µM] (inactive).
With `CCOP(=S)(OCC)SCCl`, the Potency entry is “inactive”.
Same read-out and setting: in the case of `CCOC(=O)c1ncn2c1CN(C)C(=O)c1c(I)cccc1-2` it was “inactive”; in that of `O=C(O)C(Br)(Br)Br`, “inactive”.
For the compound `Oc1ccc(Cc2ccc(O)cc2)cc1`, the Potency result is “inactive”.
With `O=C(Cl)/C=C/C(=O)Cl`, the Potency entry was “inactive”.
Same read-out and setting: then `OP(O)c1ccccc1`, with “inactive”.
Turning to `CC(C)(C)NC[C@H](O)c1ccc(O)cc1Cl`, the Potency entry was “inactive”.
The same measure, in the same setting: then `CS(=O)(=O)c1ccc(C(=O)C2C(=O)CCCC2=O)c(Cl)c1COCC(F)(F)F`, with “inactive”.
On the same count and under the same terms, then `C1CN2CCC1CC2`, with “inactive”.
Consider `NC(=O)OCCCc1ccccc1`, for which the Potency result was “inactive”.
`COP(=O)(OC)O/C(C)=C/C(=O)N(C)C`: the Potency result is “inactive”.
